Broadly, the AC50 is the concentration giving half of the maximal activity seen.

Calls of active or inactive are those of the source. How the source made its calls: active means hit-call score of the fitted dose curve at least 0.9, where 1 is the maximum; inactive means score below 0.9.

The values that follow come from PubChem BioAssay (EPA / NIEHS).

A short description of this experiment: APR_HepG2_MitoMembPot_1hr: Apredica 1-hour HepG2 Assay for Mitochondrial Membrane Potential (AID 2282675). As to conditions: imaging, actives raise or lower the signal. As to the method: APR_HepG2_1hr is a cell-based, multiplexed-readout assay that uses HepG2, a human liver cell line, with measurements taken at 1 hour after chemical dosing in a 384-well plate.APR_HepG2_MitoMembPot_1hr is one of 10 assay component(s) measured or calculated from the APR_HepG2_1hr assay. It is designed to make measurements of dye binding, a form of membrane potential reporter, as detected with fluorescence intensity signals by HCS Fluorescent Imaging technology.Data from the assay component APR_HepG2_MitoMembPot_1hr was analyzed into 1 assay endpoint. This assay endpoint, APR_HepG2_MitoMembPot_1hr, was analyzed with bidirectional fitting relative to DMSO as the negative control and baseline of activity. Using a type of membrane potential reporter, gain or loss-of-signal activity can be used to understand changes in the signaling. Furthermore, this assay endpoint can be referred to as a primary readout, because this assay has produced multiple assay endpoints where this one serves a signaling function. To generalize the intended target to other relatable targets, this assay endpoint is annotated to the cell morphology intended target family, where the subfamily is organelle conformation.
Cells were treated with dimethyl sulfoxide (DMSO) as a solvent control at a final concentration of 0.5% v/v or with compounds in DMSO with a resulting final DMSO concentration of 0.5% v/v. Compound treatment was done at concentrations of 0.39, 0.78, 1.56, 3.12, 6.24, 12.5, 25, 50, 100, and 200 uM in duplicate on each plate. Cells were treated with compounds for 1, 24, or 72 hr. Carbonyl […] m-chloro-phenylhydrazone (CCCP) and taxol were used as positive controls for mitochondrial function and cytoskeletal stability, respectively; DMSO served as the negative control for this experiment. Cells were fixed by the direct addition of 50 uL formaldehyde in Hank's Balanced Salt Solution (HBSS) to a final concentration of 3.7%. After incubation in the fixation medium for 30 min at room temperature (293-298 K), cells were rinsed twice with HBSS and treated with cell permeabilization buffer (16 uL of 0.5% Triton X-100) for 10 min at room temperature (293-298 K) before labeling. For mitochondrial membrane potential and mitochondrial measurements, pre-fixed cells were incubated with 50 uL of MitoTracker Red CMXRos (Invitrogen) at a concentration of 250 nM for 30 min before fixation. In the remaining cases, post-fixed cells were labeled by incubation with a multiplexed mixture of primary antibodies in HBSS for 60 min at room temperature (293-298 K) to detect immunoreactivity of c-Jun (1:500), phospho-histone H3 (1:100), phospho-histone H2A.x (1:200), p53 (1:400), alpha-tubulin (1:200) and Hoechst 33342 (2 ug/mL). Cells were labeled for multiplexed imaging on two separate plates: a) Hoechst 33342, MitoTracker Red, phospho-histone H3, and alpha-tubulin, and b) Hoechst 33342, phospho-histone H2A.x, and c-Jun. A final rinse with HBSS (50 uL) was performed before analysis. The primary and secondary antibodies for the proteins were phospho-histone H3 (rabbit anti-phospho-histone H3 and FITC-donkey anti-rabbit IgG), phospho-histone H2A.x (mouse anti-phospho-histone H2A.x and FITC-donkey anti-mouse IgG), c-Jun (rabbit anti-phospho-c-Jun and Cy3-donkey anti-rabbit IgG), p53 (sheep anti-p53 and Cy5-donkey anti-sheep IgG), alpha-tubulin (mouse anti-alpha-tubulin and Cy5-donkey anti-mouse IgG). These antibodies are available as the CellCiphr HepG2 assay kit (Millipore).Digital images of each well were captured using a Cellomics ArrayScan VTI (Thermo Scientific Cellomics) (0.8 NA objective, 0.63x optical coupler, and XF-93 filter set) at 20x magnification. The images were acquired using the autofocus feature of the ArrayScan instrument, which entails the following steps. First, the camera focuses on channel 1 (Hoechst 33342), where nuclei are identified. Second, a Z offset of 1 um is used for capturing mitochondria (MitoTracker Red). […]
Take `Cc1cc(C)nc(Nc2ccccc2)n1`: the result was inactive.

On to `CS(=O)(=O)c1ccc(C(=O)C2C(=O)CCCC2=O)c([N+](=O)[O-])c1`, for which the result was inactive.

Regarding `N#CN=C1SCCN1Cc1ccc(Cl)nc1`, the outcome was inactive.

As to `Clc1cccc(C(Cl)(Cl)Cl)n1`, the compound was called inactive.

For the compound `CCNP(=S)(OC)O/C(C)=C/C(=O)OC(C)C` (stereo not given), the outcome was inactive.

Regarding `CCOc1nc(F)cc2nc(S(=O)(=O)Nc3c(Cl)cccc3Cl)nn12`, the compound was classed as inactive.

`CCN(CC)C(=O)C(C)Oc1cccc2ccccc12` (stereo not given): the compound was classed as inactive.

In the case of `COC(=O)c1c(C(F)F)nc(C(F)(F)F)c(C2=NCCS2)c1CC(C)C`, the compound was called inactive.

Consider `CC(C)Nc1nc(Cl)nc(NC(C)C)n1`, for which the result was inactive.

Turning to `O=C(Nc1ccccc1-c1ccc(Cl)cc1)c1cccnc1Cl`, the call was inactive.

As for `CC1(C)C(C(=O)OC(C#N)c2cccc(Oc3ccccc3)c2)C1(C)C` (stereo not given), the call was inactive.

On to `Cc1ccc(N=CN(C)C=Nc2ccc(C)cc2C)c(C)c1`, for which the AC50 was 108 µM (active).

As for `CCSC(=O)N1CCCCCC1`, the outcome was inactive.

For `CNC(=O)N(C)c1nnc(C(C)(C)C)s1`, the result was inactive.

Consider `CN/C(=N\[N+](=O)[O-])NCc1cnc(Cl)s1`, for which the compound was called inactive.

`COC(=O)NC(=S)Nc1ccccc1NC(=S)NC(=O)OC`: the call was inactive.

On to `Clc1nc(Cl)nc(Nc2ccccc2Cl)n1`, for which the compound was classed as inactive.

Consider `O=C(O)c1c(Cl)ccc2cc(Cl)cnc12`, for which the result was inactive.

For `O=C1C2CC=CCC2C(=O)N1SC(Cl)(Cl)Cl` (stereo not given), the outcome was inactive.

With `Cc1c(COC(=O)[C@@H]2[C@H](/C=C(\Cl)C(F)(F)F)C2(C)C)cccc1-c1ccccc1`, the call was inactive.

In the case of `COCC(C)N(C(=O)CCl)c1c(C)csc1C` (stereo not given), the compound was called inactive.

As to `O=P(O)(O)CCCl`, the outcome was inactive.

Turning to `CCCCOCN(C(=O)CCl)c1c(CC)cccc1CC`, the outcome was inactive.

With `CCCCC(C#N)(Cn1cncn1)c1ccc(Cl)cc1` (stereo not given), the outcome was inactive.

As to `COP(=O)(OC)O/C(C)=C/C(=O)N(C)C`, the compound was called inactive.

On to `C=C(C)CN(CC)c1c([N+](=O)[O-])cc(C(F)(F)F)cc1[N+](=O)[O-]`, for which the compound was classed as inactive.

For `COC(=O)NS(=O)(=O)c1ccc(N)cc1`, the compound was classed as inactive.

With `Cc1nc(N(C)C)nc(OC(=O)N(C)C)c1C`, the result was inactive.

Turning to `COP(=S)(OC)Oc1ccc([N+](=O)[O-])c(C)c1`, the result was inactive.

`Nc1c(Cl)c(F)nc(OCC(=O)O)c1Cl`: the compound was classed as inactive.

In the case of `N#Cc1c[nH]cc1-c1cccc2c1OC(F)(F)O2`, the compound was classed as inactive.

In the case of `Nc1cnn(-c2ccccc2)c(=O)c1Cl`, the call was inactive.

Turning to `CCC(C)n1c(=O)[nH]c(C)c(Br)c1=O` (stereo not given), the outcome was inactive.

`CCOc1cc(C(C)(C)C)ccc1C1COC(c2c(F)cccc2F)=N1` (stereo not given): the AC50 is 100 µM (active).

With `COC(=O)N(C(=O)N1CO[C@@]2(C(=O)OC)Cc3cc(Cl)ccc3C2=N1)c1ccc(OC(F)(F)F)cc1`, the result was inactive.

Regarding `CCCCC(O)(Cn1cncn1)c1ccc(Cl)cc1Cl` (stereo not given), the result was inactive.

Consider `CS(=O)(=O)c1cc(C(F)(F)F)ccc1C(=O)c1cnoc1C1CC1`, for which the call was inactive.

On to `C=CCOC(=O)C(C)(C)OC(=O)c1cc(-n2c(=O)cc(C(F)(F)F)n(C)c2=O)ccc1Cl`, for which the result was inactive.

Consider `CC(C)(C)C(=O)C(Oc1ccc(Cl)cc1)n1cncn1` (stereo not given), for which the call was inactive.

For `COCc1cnc(C2=NC(C)(C(C)C)C(=O)N2)c(C(=O)O)c1` (stereo not given), the result was inactive.
